# Screening results deposited in PubChem by The Scripps Research Institute Molecular Screening Center.
# An excerpt weighted towards active compounds, which were near 4.1% of everything screened.
# hgDAF12 agonist = hgDAF-12 agonism, primary luciferase screen. HEK293 GAL4-hgDAF12 UAS-luciferase reporter, agonist luminescence; normalized to butyrate control. activation, % at 6.8 µM. 370,000 compounds, 1.8% hits. AID 687014;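 active means activation above a cutoff set at the mean of all screened compounds plus 3 SD, cut at about 10% in these data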;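 further: 0% = DMSO wells and 100% = sodium butyrate wells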
# DAX1 inh-1 = blocks DAX1 repression of SF-1 activated StAR promoter; 370,000 compounds, 1.1% hits; HEK293T StAR-luciferase reporter, SF-1/DAX-1 repression relief; inhibition, % at 6.8 µM; AID 652010;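 active means inhibition above the mean over all tested compounds plus 3 SD, cut at about 3.6% in these data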;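 further: 0% = DAX-1 cells with DMSO and 100% = cells lacking DAX-1 with DMSO; higher inhibition means more luminescence from relief of DAX-1 repression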
# hcDAF12 agonist = activates DAF-12 receptor from parasite H. contortus; activation, % at 6.8 µM; 370,000 compounds, 1.4% hits; HEK293 hcDAF-12 lit1-tk-luc reporter, luminescence; 0% DMSO, 100% Δ7-dafachronic acid; AID 652067;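 active means activation above the mean of all tested compounds plus 3 SD, cut at about 5.5% in these data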;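 further: 100% = response to 3 µM Δ7-dafachronic acid high control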
# ssDAF-12 act = activators of S. stercoralis DAF-12 nuclear receptor; HEK293 ssDAF-12/GRIP1 lit1-tk-luc reporter, luminescence; % of 3 µM dafachronic acid response; 370,000 compounds, 1% hits; AID 652126; activation, % at 6.8 µM;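 active means activation above the mean over all tested compounds plus 3 SD, cut at about 0.9% in these data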;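 further: 0% = DMSO-only wells and 100% = 3 µM delta7-dafachronic acid wells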
# DAX1 inh-2 = inhibits human nuclear receptor DAX1 | P51843 | HEK293 Gal4-DAX1 luciferase reporter, luminescence | inhibition, % at 6.75 µM | 340,000 compounds, 0.99% hits;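 active means inhibition above the mean over all tested compounds plus 3 SD, cut at about 4.2% in these data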;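 further: 0% = DAX1-transfected cells with DMSO and 100% = empty-vector control cells with DMSO; inhibition shows as a rise in luminescence from relieved DAX1 repression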
# Target sequence (P51843 207-470 limits assumed): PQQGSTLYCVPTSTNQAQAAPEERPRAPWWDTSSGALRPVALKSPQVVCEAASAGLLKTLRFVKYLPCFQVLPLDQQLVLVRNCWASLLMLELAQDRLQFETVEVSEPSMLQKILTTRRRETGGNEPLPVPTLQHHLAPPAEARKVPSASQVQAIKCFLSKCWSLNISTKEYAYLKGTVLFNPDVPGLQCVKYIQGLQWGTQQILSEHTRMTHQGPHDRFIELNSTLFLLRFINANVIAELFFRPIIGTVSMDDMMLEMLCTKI
# DAX1 conf = confirmation of human DAX1 (NR0B1) inhibitors; shares compounds with DAX1 inh-1; HEK293T StAR-promoter luciferase reporter, SF-1/DAX-1 repression; inhibition, % at 6.8 µM; 2,400 compounds, 87% hits; AID 652134;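 active means inhibition above the average of every tested compound plus 3 SD, cut at about 3.8% in these data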;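 further: 0% = DAX-1 cells with DMSO and 100% = no DAX-1 control cells with DMSO; active compounds raise luminescence by relieving repression of the StAR reporter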
# SF1 mutant ctr = counter-screen for DAX1 inhibitors: nonselective inhibitors with SF-1 AF2 mutant; shares compounds with DAX1 inh-1; HEK293 StAR-luciferase, luminescence; inhibition, % at 6.8 µM; 2,400 compounds, 78% hits; AID 652136;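 active means inhibition above the mean of all tested compounds plus 3 SD, cut at about 3% in these data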;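 further: 0% = DAX-1 transfected cells with DMSO and 100% = cells without DAX-1 with DMSO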
# LXR ag = counter-screen for hcDAF-12 agonists: agonists of human LXR-beta; shares compounds with hcDAF12 agonist; 3,400 tested, under 10 active; HEK293 Gal4-LXR tk-luc reporter, luminescence, 24 h; normalized: DMSO 0%, positive control 100%; activation, % at 6.8 µM;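 active means mean percent activation of the reporter above a cutoff set as the average over tested compounds plus their standard deviation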
# hcDAF12 conf = hcDAF-12 agonism, confirmation assay. 3,400 compounds, 61% hits. HEK293 hcDAF-12 lit1-tk-luc reporter, luminescence; % of Δ7-dafachronic acid response. shares compounds with hcDAF12 agonist. activation, % at 6.8 µM;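 active means mean activation across triplicate tests above the threshold derived from the earlier primary screen, cut at about 5.5% in these data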;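 further: 0% = DMSO only wells and 100% = 3 µM Δ7-dafachronic acid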
# Numbers without * were called inactive; . = no result given.
SMILES,hgDAF12 agonist,DAX1 inh-1,hcDAF12 agonist,ssDAF-12 act,DAX1 inh-2,DAX1 conf,SF1 mutant ctr,others
Cc1ccc(Cl)cc1S(=O)(=O)N1CCC(C(=O)NC2CCN(Cc3ccccc3)CC2)CC1,-4,-1,-3,-1,-3,.,.,
O=C(NC1CCCCC1)c1ccc(-c2cccc([N+](=O)[O-])c2)o1,9,7.9*,2,0,1,11*,4.1*,
Cc1ccc(C(=O)c2sc3nsc(C)c3c2N)cc1,13*,5.0*,7.2*,1.1*,1,14*,5.4*,LXR ag=2;hcDAF12 conf=8.7*
COc1ccc(Nc2ccc(C(=O)O)cc2[N+](=O)[O-])cc1,0,0,-2,-1,2,.,.,
CCOC(=O)Cn1cc(CN2CCS(=O)(=O)N(Cc3ccccc3)C(C(=O)OC)C2)nn1 (stereo not drawn),0,-1,1,1,.,.,.,
N#C/C(=C\c1ccco1)c1nc2ccccc2s1,17*,5.1*,15*,2.5*,4,14*,9.1*,LXR ag=2;hcDAF12 conf=11*
O=C(NNC(=S)Nc1cccc(Cl)c1)c1ccccc1,6,5.3*,3,0,1,4.8*,4.0*,
COc1ccc(Oc2nc(-c3cccnc3)nc3ccccc23)cc1,1,0,0,0,0,.,.,
CCOC(=O)CC(=O)CSc1nc2c(C)c(C)ccc2cc1C,0,0,1,0,-1,.,.,
NNC(=O)COc1cccc(C(F)(F)F)c1,0,0,0,-1,-1,.,.,
O=C(O)c1cccc(Nc2nc3ccccc3nc2NS(=O)(=O)c2ccc(F)cc2)c1,2,6.6*,0,0,-1,3,3.9*,
C/C(=N\NC(=O)c1ccccc1)C1C2C=CC(C2)C1(C)C (stereo not drawn),9,6.0*,8.3*,1.9*,5.3*,2,0,LXR ag=0;hcDAF12 conf=4
O=C(Nc1cccc(F)c1)Nc1ccc2c(c1)OCO2,10,7.0*,5,0,3,9.2*,5.3*,
COc1ccc2c(C(c3ccccc3O)C3CCCN3S(=O)(=O)c3ccc(C)cc3)cn(C)c2c1 (stereo not drawn),3,-1,1,-1,.,.,.,
CC(=O)N1c2cc(S(=O)(=O)Nc3c(C)n(C)n(-c4ccccc4)c3=O)c(Br)cc2CC1C (stereo not drawn),3,1,-3,0,.,.,.,
Cc1nnc(CN(C)C(=O)c2cc(COc3ccc(F)cc3Cl)on2)o1,5,5.2*,4,-1,1,8.1*,4.2*,
Cc1cnc(NC(=O)Cc2ccccc2Cl)s1,0,-1,0,-1,1,.,.,
Cc1ccn2cc(-c3ccc4c(c3)NC(=O)CO4)nc2c1,11*,5.3*,1,-1,1,8.6*,6.0*,
O=C(CNC(=O)c1cccs1)c1ccc([N+](=O)[O-])cc1,4,2,1,-1,1,.,.,
O=C(Cn1nnc(-c2ccc3c(c2)OCO3)n1)Nc1ccccc1C(=O)O,3,4.9*,1,-1,0,2,3.1*,
Cc1ccc(NC(=O)c2ccco2)nc1,12*,8.0*,4,0,3,8.7*,6.8*,
O=C1CSc2ccc(C(=O)N3CCCC(C(=O)N4CCCN(Cc5ccccc5)CC4)C3)cc2N1 (stereo not drawn),-4,-1,-1,-1,.,.,.,
Cn1ccc2c(-c3ccc(C(N)=O)cc3)cc3c(c21)C1CCC3O1 (stereo not drawn),-4,4.6*,0,-1,.,1,0,
N#C/C(=C\c1ccc(O)c([N+](=O)[O-])c1)c1nc2ccccc2s1,2,0,3,-1,-1,.,.,
CC(C)c1ccc(-n2nc3ccc(N)cc3n2)cc1,15*,5.1*,9.8*,2.2*,0,14*,7.8*,LXR ag=2;hcDAF12 conf=18*
COc1ccc(C2NC(=S)NC3=C2CCCC3=C2SCCS2)cc1 (stereo not drawn),50*,88*,7.9*,0,5.0*,13*,2,LXR ag=0;hcDAF12 conf=2
